Assay results reported in PubChem BioAssay (Tox21).
Results filed as inconclusive are left out. Active and inactive are the calls of the source. Calls come from the whole dose curve; as a rule, active = well fitted cell-killing curve with a large enough effect in the repeat runs; inconclusive = weak or mixed curves, or effect the other way; inactive = flat fitted curve, though single readings scatter.

Assay: cAMP Responsive Elements (CRE) small molecule agonists, cell-based qHTS assay: qHTS cell viability counter screen (AID 2060914);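 note: viability read after 3 h of compound exposure; nearly all actives have a fitted effect of over 50% in size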
Details: CRE-bla HEK293T viability, CellTiter-Glo luminescence, 5 h; series mostly up to 92.4 µM; activity change, negative = cytotoxicity: at the top concentration
Summary of the method: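 CRE-bla HEK 293T cells, plated 18 h at 37 °C, were exposed to compounds for 3 h at 37 °C/5% CO2. Viability was then measured in the same wells by CellTiter-Glo luminescence after 30 min at room temperature.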
% is set by controls: 0 for no effect and ±100 for the full control effect; potency is the fitted concentration of half-maximal effect.

| Structure (SMILES) | activity change, negative = cytotoxicity | Potency |
| --- | --- | --- |
| CC(C)(O)Cc1ccccc1 | 2.67% (inactive) | – |
| CN(C)Cc1ccccc1O | -7.49% (inactive) | – |
| NCCNCCNCCNCCN | – | inactive |
| Fc1ccccc1[C@@H](F)COC1CCC(Nc2ncnc3[nH]ncc23)CC1 (stereo not given in full) | -28.2% (inactive) | – |
| O=C1CC[C@H](C(=O)N2CCCCC2)N1 | -5.9% [at 42.5 µM] (inactive) | – |
| O=C(O)c1cc(O)c2ccccc2c1O | -15.2% (inactive) | – |
| OCCSc1ccccc1 | -12.2% (inactive) | – |
| COC(=O)[C@]1(C)CCC[C@@]2(C)[C@H]1CC=C1C=C(C(C)C)CC[C@@H]12 | -2.23% (inactive) | – |
| CC(=O)SCC(CC(=O)c1ccc(C)cc1)C(=O)O (stereo not given) | 4.62% [at 42.5 µM] (inactive) | – |
| CC(C)(C)c1csc(-c2cc3cc(OCc4ccccc4CC(=O)O)ccc3o2)n1 | -19.7% (inactive) | – |
| OC[C@]1(O)OC[C@@H](O)[C@H](O)[C@@H]1O | – | inactive |
| COc1ccccc1N1CCN(CCCCNC(=O)c2ccc(-c3ccc(C(C)=O)cc3)cc2)CC1 | 6.79% [at 42.5 µM] (inactive) | – |
| CC(C(=O)O)c1ccc(C(=O)c2ccccc2)s1 (stereo not given) | -5.53% [at 42.5 µM] (inactive) | – |
| O=C(CN1CCNCC1)NC1CCCCC1 | -11.9% [at 42.5 µM] (inactive) | – |
| COCCCCCCCCOCCC[Si](C)(O[Si](C)(C)C)O[Si](C)(C)C | -0.196% (inactive) | – |
| ClC1=C(Cl)C1(Cl)Cl | -3.42% (inactive) | – |
| CC(=O)Nc1ccc(N)cc1 | -4.58% (inactive) | – |
| CN(C)CC/C=C1\c2ccccc2Sc2ccc(Cl)cc21 | 1.08% [at 42.5 µM] (inactive) | – |
| C[C@@H]1CN(c2c(F)c(F)c3c(=O)c(C(=O)O)cn(C4CC4)c3c2F)C[C@H](C)N1 | -12.9% [at 18.9 µM] (inactive) | – |
| CCCCCCCCCCCCCC[n+]1ccccc1 | – | 61.1 µM (active) |

| Structure (SMILES) | activity change, negative = cytotoxicity | Potency |
| --- | --- | --- |
| c1ccc(C(O[C@H]2CCCN(CCc3ccc4c(c3)OCO4)C2)c2ccccc2)cc1 | 1.67% [at 42.5 µM] (inactive) | – |
| CC(C)(C)NC(=O)[C@@H]1CN(Cc2cccnc2)CCN1C[C@@H](O)C[C@@H](Cc1ccccc1)C(=O)N[C@H]1c2ccccc2C[C@H]1O | – | inactive |
| C=Cc1ccc(C(C)(C)C)cc1 | 0.745% (inactive) | – |
| CCCCCCCCN(C)CCCCCCCC | -0.389% (inactive) | – |
| CN(C)CCN(Cc1ccc(Cl)cc1)c1ccccn1 | -11.1% [at 42.5 µM] (inactive) | – |
| CCc1cccc(CC)c1N(COC)C(=O)CS(=O)(=O)O | -7.18% (inactive) | – |
| CCc1ccc(O)c(C(C)(C)C)c1 | -22.4% (inactive) | – |
| CCO[Si](CCC1CCC2OC2C1)(OCC)OCC (stereo not given) | 3.86% (inactive) | – |
| CC(=O)Nc1ccc2c(c1)Cc1cc(NC(C)=O)ccc1-2 | – | inactive |
| O=C1OC2(c3ccc(O)cc3Oc3cc(O)ccc32)c2ccc(N=C=S)cc21 | -0.491% (inactive) | – |
| Cc1ccc(O)c([N+](=O)[O-])c1 | 2.1% (inactive) | – |
| CC12CCC(C(=O)C1=O)C2(C)C (stereo not given) | -9.43% (inactive) | – |
| CC(C)=CCC1C(=O)N(c2ccccc2)N(c2ccccc2)C1=O | 19.4% [at 42.5 µM] (inactive) | – |
| CN(C)CC/C=C1\c2ccccc2COc2ccccc21 | -1.12% [at 42.5 µM] (inactive) | – |
| NC(=O)c1ccccc1O | – | inactive |
| c1ccc(C[P+](c2ccccc2)(c2ccccc2)c2ccccc2)cc1 | 1.69% (inactive) | – |
| O=C(O)c1cccc(C(=O)O)c1 | – | inactive |
| Clc1cccc(-c2cc(Cl)cc(Cl)c2)c1 | -4.55% (inactive) | – |
| c1ccc2ncccc2c1 | -2.39% (inactive) | – |
| COCC(=O)O[C@]1(CCN(C)CCCc2nc3ccccc3[nH]2)CCc2cc(F)ccc2[C@@H]1C(C)C | -2.48% [at 42.5 µM] (inactive) | – |
